# From article PMC7826789 (International Journal of Molecular Sciences, 2021)
# How the values were obtained:
# Conditions in all cases: Compound Concentration (nM):1000
# PDGFRB = tested on: PDGFRB
# PDPK1 = tested on: PDPK1
# PFCDPK1(P.falciparum) = tested on: T1, PFCDPK1(P.falciparum)
# T1 construct: gene CDPK1
# PFPK5(P.falciparum) = tested on: T2, PFPK5(P.falciparum)
# T2 construct: gene MAL13P1.279
# PFTAIRE2 = tested on: T3, PFTAIRE2
# T3 construct: gene CDK15
# PFTK1 = tested on: T4, PFTK1
# T4 construct: gene CDK14
# PHKG1 = tested on: PHKG1
# PHKG2 = tested on: PHKG2
# PIK3C2B = tested on: PIK3C2B
# PIK3C2G = tested on: PIK3C2G
# PIK3CA(C420R) = tested on: PIK3CA(C420R)
# PIK3CA(E542K) = tested on: PIK3CA(E542K)
# PIK3CA(E545A) = tested on: PIK3CA(E545A)
# PIK3CA(E545K) = tested on: PIK3CA(E545K)
# PIK3CA(H1047L) = tested on: PIK3CA(H1047L)
# PIK3CA(H1047Y) = tested on: PIK3CA(H1047Y)
# PIK3CA(I800L) = tested on: PIK3CA(I800L)
# PIK3CA(M1043I) = tested on: PIK3CA(M1043I)
# PIK3CA(Q546K) = tested on: PIK3CA(Q546K)
# PIK3CA = tested on: PIK3CA
# 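Further: KINOMEscan scanMAX binding as percent activity remaining versus control; lower means stronger binding.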
SMILES,Percent Control (PDGFRB) [%],Percent Control (PDPK1) [%],Percent Control (PFCDPK1(P.falciparum)) [%],Percent Control (PFPK5(P.falciparum)) [%],Percent Control (PFTAIRE2) [%],Percent Control (PFTK1) [%],Percent Control (PHKG1) [%],Percent Control (PHKG2) [%],Percent Control (PIK3C2B) [%],Percent Control (PIK3C2G) [%],Percent Control (PIK3CA(C420R)) [%],Percent Control (PIK3CA(E542K)) [%],Percent Control (PIK3CA(E545A)) [%],Percent Control (PIK3CA(E545K)) [%],Percent Control (PIK3CA(H1047L)) [%],Percent Control (PIK3CA(H1047Y)) [%],Percent Control (PIK3CA(I800L)) [%],Percent Control (PIK3CA(M1043I)) [%],Percent Control (PIK3CA(Q546K)) [%],Percent Control (PIK3CA) [%]
NS(=O)(=O)c1ccc(N/N=C2\C(=O)Nc3ccc(-c4cnco4)cc32)cc1 [GW276655],57,82,93,95,60,94,100,81,86,96,81,89,98,89,94,87,91,87,97,96
Cl.O=C(O[C@H]1CN[C@H](C#Cc2cc3ncnc(Nc4ccc5c(cnn5Cc5ccccc5)c4)c3s2)C1)N1CCOCC1 [GSK200398A],100,89,88,100,91,100,96,98,88,84,100,100,100,85,100,100,83,100,98,100
O=C1Nc2ccc(C(=O)c3ccco3)cc2C1=Cc1cc(Cl)c(O)c(Cl)c1 [GW406108X],88,97,9.5,93,100,89,100,70,12,39,76,76,83,72,41,79,34,93,77,91
NS(=O)(=O)c1ccc(Nc2ncc(-c3ccccc3)o2)cc1 [GW572399X],3.4,100,27,100,98,100,100,100,100,100,100,100,100,100,93,100,100,93,100,100
COc1cc(N2CCN(C(C)C)CC2)ccc1Nc1nc(Nc2ccc(F)cc2C(=O)NC[C@@H](O)CO)c2cc[nH]c2n1 [GSK1392956A],100,91,94,74,100,100,29,39,100,96,99,100,100,95,100,83,97,97,100,100
NS(=O)(=O)c1ccc(N/N=C2\C(=O)Nc3ccc(C(=O)NCCc4c[nH]cn4)cc32)cc1 [GW300660X],100,97,69,78,100,100,100,71,100,86,100,100,100,100,98,100,98,81,100,100
COc1cccc(-c2c[nH]c3c(N/N=C/c4ccncc4)ncnc23)c1 [GW814408X],5.5,78,5.2,97,78,95,100,100,100,92,100,100,100,100,99,78,100,99,100,95
COc1ccc2cc(-c3c(-c4ccncc4)nc(-c4ccc(S(C)(=O)=O)cc4C)n3C)ccc2c1 [SB-633825],70,100,61,77,45,80,100,84,76,81,88,79,84,81,100,91,83,83,91,70
COc1cccc(-n2ncc3c(N/N=C/c4ccncc4)ncnc32)c1 [GW784752X],60,92,33,100,74,95,37,93,100,98,100,100,100,92,100,100,96,100,100,100
Cl.O=C(Nc1ccc(Oc2ccc3[nH]c(NC(=O)c4ccco4)nc3c2)cc1)Nc1cc(C(F)(F)F)ccc1F [GW683134A],0.3,67,84,100,87,100,100,95,100,83,100,99,100,100,78,100,100,100,100,100
CN1CCN(C(=O)c2ccc(NC(=O)Nc3ccc(N(C)c4ccnc(Nc5ccc(CS(C)(=O)=O)cc5)n4)cc3)cc2)CC1.Cl [GW830263A],0,68,71,95,100,81,100,100,100,100,100,98,100,97,96,100,98,100,100,98
CC(C)COC(=O)c1ccc2c(c1)/C(=C/Nc1ccc(S(N)(=O)=O)cc1)C(=O)N2 [GW416981X],57,55,71,100,75,89,100,54,100,97,100,100,100,100,100,100,100,87,100,100
CCc1ccc(Oc2nccc(-c3c(-c4ccc(F)cc4)ncn3C3CCNCC3)n2)cc1 [SB-242719],81,86,66,87,93,86,90,72,100,93,81,98,87,92,63,81,91,100,90,92
COc1cc2ncn(-c3cc(O[C@H](C)c4ccccc4Cl)c(C(N)=O)s3)c2cc1OC [GSK237701A],12,90,75,57,60,100,100,79,12,78,65,44,62,51,53,56,49,52,58,54
CC1=C(C(=O)Nc2ccc3[nH]ncc3c2)C(c2ccc3ccccc3c2)CC(=O)N1 (stereo not shown) [GSK270822A],74,100,66,70,60,64,100,100,92,79,90,83,91,88,97,89,93,74,86,90
COc1cc(C=NNc2ncnc3c2cnn3-c2ccccc2)ccc1O [GW513184X],40,100,100,100,100,91,100,100,71,100,78,100,76,100,100,62,100,59,100,78
COc1ccc2[nH]c3c4[nH]c5ccc(OC)cc5c4c4c(c3c2c1)C(=O)NC4=O [GW296115X],0.1,25,29,82,91,85,12,52,94,76,90,92,100,84,74,89,93,95,91,91
COc1cc2ncnc(Nc3ccc4c(cnn4Cc4ccccc4)c3)c2cc1OC.Cl [GW282449A],100,100,57,100,100,100,100,100,100,97,100,100,100,100,100,100,99,100,100,100
COC(=O)Nc1nc2ccc(Oc3ccc(NC(=O)Nc4cc(C(F)(F)F)ccc4F)cc3)cc2s1.Cl [GW693917A],0.1,95,77,77,27,56,100,90,100,87,95,96,100,83,91,84,82,100,94,100
CN(C)c1cc2c(Nc3ccc4c(cnn4Cc4ccccc4)c3)ncnc2cn1 [GW282974X],98,100,32,94,79,100,91,83,35,89,83,90,95,67,88,70,76,97,85,89
